# Assay results as given in the supplement of paper PMC11219838.
# Values without a mark were called inactive.
# System: Caenorhabditis elegans L1 (N2)
# Assay: survival and reproduction score of C. elegans L1 (0: 0-10 living worms, 1: 11-20, 2: 21-50, 3: >50, 4: overgrown) (score 0-4); higher = more worms, less nematicidal, active = 1 or less; extreme values may be limits of the assay
# Details: 60 µM; 6 days; temperature: 20 °C
# How it was run: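 In liquid NGM with E. coli HB101, approximately 20 synchronized C. elegans N2 L1s per 96-well well were exposed to compound at 60 µM final (0.6% v/v DMSO) for 6 days at 20 °C with shaking at 200 rpm in sealed plates. Survival and reproduction were judged under a dissection microscope as an ordinal rating of living worms per well. Ratings went from 0 (0–10 worms) to 4 (overgrown, starved) and were averaged over two biological replicates.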
row,SMILES,survival and reproduction score
1,Cc1cc(C)c(C)c(OCc2nc(-c3ccccc3)no2)c1,4
2,Cc1ccc(-c2nnc(SCC(=O)Nc3cc(C)ccc3C)o2)cc1,4
3,O=C(NCCc1ccccc1)c1ccccc1-c1nc(-c2ccccc2Cl)no1,4
4,CC(=O)Nc1ccc(-c2nc(-c3ccccc3)no2)cc1,4
5,COc1ccc(OC(C)c2nc(-c3ccccn3)no2)cc1 (centres undefined),4
6,Cc1c(C(=O)CSc2nnc(-c3ccccc3)o2)c2ccccc2n1C,4
7,Cc1ccccc1OCc1nc(-c2ccc(Cl)cc2)no1,4
8,O=C(CSc1nnc(-c2cccc(Cl)c2)o1)N1CCCCC1,4
9,Cc1ccc(OCc2nc(-c3ccccc3)no2)cc1C,4
10,CCc1ccc(NC(=O)CSc2nnc(-c3ccco3)o2)cc1,4
11,Cc1ccc(-c2noc(COc3ccc(Cl)c(C)c3)n2)cc1,4
12,COC(=O)c1ccc(CSc2nnc(-c3ccc(OC)cc3)o2)cc1,4
13,CCOc1ccccc1-c1nnc(SCC(=O)Nc2nccs2)o1,4
14,Fc1ccc(-c2noc(COc3cccc(Cl)c3)n2)cc1,4
15,Clc1ccc(-c2nc(-c3ccc4c(c3)OCO4)no2)cc1,4
16,Ic1ccc(OCc2nc(-c3ccncc3)no2)cc1,4
17,CCN(CC)C(=O)CSc1nnc(-c2cccc(Cl)c2)o1,4
18,COc1ccc(-c2noc(COc3ccc(Cl)cc3Cl)n2)cc1,4
19,CCCCCSc1nnc(-c2ccc(Cl)cc2Cl)o1,2
20,c1coc(-c2nnc(-c3ccco3)o2)c1,4

row,SMILES,survival and reproduction score
1,Fc1ccc(-c2nc(-c3cccc(C(F)(F)F)c3)no2)cc1,4
2,COc1ccccc1-c1nnc(SCc2ccc(F)cc2)o1,4
3,Cc1cccc(-c2noc(COc3ccc(Br)cc3)n2)c1,4
4,Cc1ccc(SC(C)c2nc(-c3ccncc3)no2)cc1 (centres undefined),4
5,CCOc1ccc(-c2nc(-c3cccnc3)no2)cc1OCC,4
6,COc1nc(-c2ccccc2)ccc1-c1noc(C(C)C)n1,4
7,Cc1cc(C)cc(-c2nc(-c3ccc(Cl)cc3)no2)c1,4
8,COc1ccc(-c2noc(-c3ccccc3Br)n2)cc1,4
9,Cc1ccccc1CSc1nnc(-c2ccco2)o1,0 (active)
10,Cc1cccc(-c2noc(COc3ccc(C)c(C)c3)n2)c1,4
11,CCOc1cc(-c2nc(-c3ccc(OC)cc3)no2)cc(OCC)c1OCC,4
12,Fc1ccc(-c2noc(COc3ccccc3)n2)cc1,3.5
13,CCCCc1nc(-c2ccc(-c3ccc(C)cc3)nc2OC)no1,4
14,CCc1ccc(C(=O)Nc2ccccc2-c2nc(-c3cccnc3)no2)cc1,4
15,O=C(CSc1nnc(-c2cccnc2)o1)c1ccc2ccccc2c1,4
16,O=C(CSc1nnc(-c2ccc(Cl)cc2Cl)o1)c1ccc2c(c1)OCCO2,4
17,CCNC(=O)c1ccccc1-c1nc(-c2ccccc2)no1,4
18,Clc1cccc(-c2nc(-c3cccnc3)no2)c1,2
19,O=C(CSc1nnc(-c2ccc(Cl)cc2)o1)c1ccccc1,4
